Hits are enriched below; roughly 8.8% of the tested compounds scored in any of these assays.
HT1080-NT tox – kills 2HG-producing HT-1080-NT fibrosarcoma cells; HT-1080-NT fibrosarcoma viability, CellTiter-Glo ATP luminescence, 48 h; Potency, µM (top dose mostly 46.1 µM), without a hit: at the highest dose activity, negative = less viability, hits mostly cytotoxic; 1.6% of 360,000 active;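 further: NT is the 2HG producing partner of a matched IDH1 knockdown line; potency means the concentration at half of the fitted maximal effect; 0% = DMSO-treated cells and -100% = media-only wells without cells; nearly all actives have a fitted effect of over 55% in size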
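Luminescent CellTiter-Glo readout after 48 hours of compound exposure at 37 degrees C defined viability of HT-1080-NT cells. Activity was normalized to DMSO wells and cell-free media wells; concentration-response curves were fitted and assigned curve classes.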
HT1080 IDH1KD tx – toxicity to HT-1080 IDH1 knockdown cells (counter line); HT-1080 IDH1 knockdown viability, ATP luminescence, 48 h; Potency, µM (top dose mostly 46.1 µM), inactives show at the top dose activity, negative = toxicity, actives largely listed as cytotoxic; 2% of 360,000 active;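 further: potency means the concentration at half of the fitted maximal effect; 0% = DMSO wells and -100% = cell-free medium wells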
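Luminescent ATP read-out (CellTiter-Glo, 10 min at room temperature) after 48 h compound exposure at 37 °C gave viability of IDH1-knockdown HT-1080 cells. Activity was normalised to DMSO and cell-free wells, then fitted as concentration-response curves.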
IL-1B inflam inh – blocks inflammasome-driven IL-1 beta release; THP-1 LPS/ATP IL-1B secretion, AlphaLISA, 16 h; active compounds read low; activity change, % at 57.5 µM; 4.7% of 360,000 active; in the data active means activity change below about -50%; inconclusive means mostly about -30% to -49%
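THP-1 cells pretreated 1 hr with compounds (up to 57.5 uM final), then stimulated with LPS (250 ng/mL final) plus ATP (1.25 mM final); secreted IL-1B measured by AlphaLISA after 16 hr, decreased signal indicating inhibition.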
KB-V1 cytotox – kills drug-selected multidrug resistant KB-V1 cells; KB-V1 MDR cells viability, CellTiter-Glo, 72 h; Potency, µM (highest dose often 46.1 µM), most hits filed as cytotoxic; 3.4% of 400,000 active; AID 1347076; further: potency means the concentration at half of the fitted maximal effect; nearly all actives have a fitted effect of over 60% in size
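Cytotoxicity toward P-gp-expressing KB-V1 cells was determined as loss of CellTiter-Glo luminescence after 72 h at 37 degrees C. Compounds were tested in quantitative HTS format across a concentration range, with curves fitted to normalized data.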
KB-3-1 tox – kills parental KB-3-1 adenocarcinoma cells | 1.4% of 400,000 active | Potency, µM (doses to about 46.1 µM), most hits filed as cytotoxic | KB-3-1 viability, CellTiter-Glo ATP luminescence, 72 h | AID 1347075; further: potency means the concentration at half of the fitted maximal effect; nearly all actives have a fitted effect of over 60% in size
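Parental KB-3-1 adenocarcinoma cells in phenol-red-free DMEM with 10% FBS were pin-treated with compounds at several concentrations, incubated 72 h at 37 °C, and viability read by CellTiter-Glo luminescence; concentration-effect curves were fitted after normalization.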
Active calls of the source: *; i = inactive; ? = inconclusive; / = not tested or not shown; ! = a repeat was not active. Unless noted, the call rests on the fitted dose curve; in most records, active means well fitted curve in the direction sought with a large enough effect; inconclusive means small, poorly fitted or top-dose-only effect, or another doubt; inactive means no such curve, though single readings can be large; an effect the other way counts as inactive or inconclusive. Unless noted, on the % scale 0 is the no-effect control and ±100 the full control effect.

SMILES	HT1080-NT tox	HT1080 IDH1KD tx	IL-1B inflam inh	KB-V1 cytotox	KB-3-1 tox
COc1ccccc1C(CCN(Cc1cccs1)C(C)=O)c1ccco1 (stereo not drawn)	-2%	-2%	-98*	i	i
COC(=O)/C=C1\SC(N2CCOCC2)=C(c2ccc(OC)cc2)C1=O	9%	8%	25	i	i
CN(C)CCCNc1ncnc2sc(-c3ccccc3)cc12	-2%	-22%	-76*	i	?
O=C(c1ccc(N2CCN(S(=O)(=O)c3ccccc3)CC2)c([N+](=O)[O-])c1)N1CCOCC1	0%	-4%	4	3.7µM*	i
Cc1ccc(SC2=C(Sc3ccc(C)cc3)C(=O)c3ccccc3C2=O)cc1	3%	-2%	-74*	i	i
Cn1c(-c2ccc(Br)o2)nc2ccccc21	12µM*	18µM*	-2	?	26µM*!
COc1ccc(C(=O)/C=C/c2ccc(N3CCCCC3)c([N+](=O)[O-])c2)cc1	-2%	3%	-101*	?	?
Cc1ccc2nc(CSc3nnc(-c4ccco4)o3)cc(=O)n2c1	-4%	0%	-22	i	i
CC(=O)c1c(N2CCN(c3cccc(Cl)c3)CC2)nc(=S)n(-c2ccccc2)c1C	-5%	-29%	-102*	i	i
Nc1ccccc1Sc1c[nH]c2ccccc12	0%	-11%	24	i	i
O=C(Nc1nnc([C@H]2C[C@H](O)[C@@H](CO)O2)s1)Nc1ccccc1F	24%	?	4	i	i
O=C1CC(c2ccccc2)=Nc2ccc(Br)cc2N1	-6%	-5%	-7	15µM*	?
Cc1nnc(SCc2cc(=O)oc3ccc4ccccc4c23)n1Cc1ccccc1	-3%	10%	-19	16µM*	i
CSc1ccccc1NC(=O)c1ccccc1N(Cc1ccccc1)S(C)(=O)=O	-3%	-29%	-3	9.2µM*	i
Cc1cc(=O)oc2c(C(=O)/C=C/c3ccccc3)c(O)ccc12	0%	3%	10	?	i
C=CCCC(=O)N1C[C@@H](CO)[C@@H](NC)C[C@H]1c1ccccc1Br	13%	10%	5	i	i
O=C(O)c1cccc2c1C(=O)c1ccc(N3CCN(Cc4ccc5c(c4)OCO5)CC3)cc1S2(=O)=O	-2%	-3%	10	i	i
Cc1ccccc1-c1cnc(C(O)c2c(C)ccc3ccccc23)[nH]1 (stereo not drawn)	-27%	-27%	-9	i	i
CCn1c(SCC(=O)OCc2ccccc2)nnc1-c1ccco1	4%	-5%	-2	i	i
O=C(CCN(CCO)Cc1ccccc1)Nc1ccc(Br)cc1	?	?	0	15µM*	i
O=c1[nH]cc(CCc2ccccc2)c2ncncc12	16%	21%	/	/	/
Cc1c(NC(=O)c2cccc(NC(=O)Cc3ccc(F)cc3)c2)c(=O)n(-c2ccccc2)n1C	-4%	5%	-8	i	i
COCOCCn1cc(CN2CCS(=O)(=O)N(Cc3ccc(-c4ccc(Cl)nc4)cc3)C(C(C)C)C2=O)nn1 (stereo not drawn)	-16%	-4%	66	i	i
CCC(=O)Nc1ccccc1-c1nc2ccccc2n(CC(=O)c2ccc(C)cc2)c1=O	/	/	/	i	i
CC/C(=N\N=C1\SC(C)C(=O)N1Cc1ccco1)c1ccccc1 (stereo not drawn)	-1%	0%	9	?	i
SMILES	HT1080-NT tox	HT1080 IDH1KD tx	IL-1B inflam inh	KB-V1 cytotox	KB-3-1 tox
CCc1ccc(NC(=O)N(Cc2ccco2)C(C)c2cccs2)cc1 (stereo not drawn)	1%	-4%	?	21µM*	?
COc1cc(/C=C(/C(=O)c2cccs2)c2nc3ccccc3[nH]2)cc(OC)c1O	?	?	-98*	21µM*	3.7µM*
COc1cc2nc(SCC(=O)NCc3ccco3)n(Cc3ccc(Cl)cc3)c(=O)c2cc1OC	0%	-1%	39	?	10µM*
COCCNC(=O)NC(=O)COC(=O)c1cc([N+](=O)[O-])ccc1Sc1nc(C)cs1	24%	18%	5	i	i
N#Cc1c([N+](=O)[O-])cc([N+](=O)[O-])cc1S(=O)(=O)Cc1ccccc1	21µM*	2.9µM*	-112*	?	23µM*
COc1cc(CNCCc2ccccc2F)ccc1OCc1ccc(Cl)nc1	?	?	-30	?	?
CCOC(=O)C(=O)NNc1ccc(F)cc1	12µM*	8.2µM*	-14	i	?
Cc1ccc(-n2c(CCc3ccccc3)nnc2SCC(=O)NCc2ccccc2)cc1C	-3%	-2%	-57*	?	?
CC(C)N1C(=O)c2ccccc2NC(=O)C1C(=O)NC1CC1 (stereo not drawn)	22%	?	36	i	i
O=S(=O)(c1ccccc1)N1CCC2(CC1)CO2	-22%	-20%	-8	i	?
FC(F)(F)c1cccc(-c2cc3nc(NCCCn4ccnc4)ccn3n2)c1	?	?	?	i	i
COc1ccc(/C=N\NC(=O)c2ccccc2Br)cc1COc1ccccc1	?	?	-14	i	i
Cc1ccc(-n2nc(C)c3c(C)c(CCC(=O)Nc4ccc(CN5CCCC5)cc4)c(C)nc32)cc1	-9%	15µM*	-86*	i	i
Cc1ccc(C)c(C(=O)Cn2ncc(Cl)c(Cl)c2=O)c1	-26%	18µM*	-104*	?	?
Cc1nc(-c2ccc(NC(=O)c3ccccc3C)cc2)cs1	-20%	-15%	-5	i	?
COc1cc(CNCCc2c[nH]c3ccccc23)cc(Cl)c1OCC(N)=O	-21%	-12%	?	i	i
CC(C)NC(=O)C1(C)CN(S(C)(=O)=O)CC(=O)N1Cc1ccco1 (stereo not drawn)	19%	27%	0	i	i
CN(Cc1ccc(C(C)(C)C)cc1)C(=O)C1CCN(C(=O)Nc2ccccc2)CC1	-19%	-24%	-60*	i	?
c1ccc(CN2CCC(Nc3nc(-c4cccs4)nc4ccccc34)CC2)cc1	?	?	-64*	?	i
Cc1ccc2nccnc2c1	/	/	/	16µM*	?
COc1cc2c(cc1N)-c1ccc(N)cc1C2=O	3%	-3%	-64*	i	i
CN(C)CCNCCCNc1c2ccccc2nc2cccc([N+](=O)[O-])c12	-24%	?	?	i	0.016µM*
COc1cc(/C=N/NC(=O)c2nnn(-c3nonc3N)c2C)ccc1OCc1ccc(Cl)cc1	16%	11%	-6	i	i
Cc1c(C(=O)Nc2ccccc2)c2ccc(C(F)(F)F)cc2n1O	?	?	?	?	i
NC(=O)C1CCN(CC(=O)NC2CCCc3ccccc32)CC1 (stereo not drawn)	16%	2%	8	?	i
O=C(NC(c1ccc(-c2ccccc2)cc1)c1cnccn1)C1CCN(Cc2ccc(Cl)c(Cl)c2)CC1 (stereo not drawn)	-10%	-4%	-21	i	i
CC(=O)c1ccc(C(=O)N(Cc2cccnc2)c2nc3c(C)c(C)ccc3s2)cc1	/	/	/	i	i
Cc1cc(N/N=C/c2ccc(F)cc2)nc(-n2nc(C)cc2C)n1	?	1.8µM*	48	i	?

Bioassay records deposited in PubChem by National Center for Advancing Translational Sciences (NCATS).
